13 compounds from PubChem BioAssay (NCATS) can be followed below.

Several values for one entry are separate records, joined by “and”; a condition that tells them apart may be missing. Equal entries are not always repeated. Inconclusive results are not listed. Activity calls are given as the source filed them. Unless noted, calls come from the whole dose curve; as a rule, active = well fitted curve in the direction sought with a large enough effect; inconclusive = small, poorly fitted or top-dose-only effect, or another doubt; inactive = no such curve, though single readings can be large; an effect the other way counts as inactive or inconclusive.

Assay [1] addresses Galactokinase (Homo sapiens) (UniProt P51570). The assay is described as follows: qHTS Validation Assay for Inhibitors of Human Galactokinase (GALK) (AID 493189). Note: 0% is about no effect. In outline:
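Enzyme activity is inferred from ATP consumption: human GALK phosphorylates galactose (100 uM) using 35 uM ATP for 1 h at room temperature, and luciferase-based Kinase-Glo Plus reports unconsumed ATP.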
(In general: Quantitative high-throughput screening tests each substance at several concentrations.)

Assay [2] is described as follows: Validation screen for small molecules that induce DNA re-replication in SW480 colon adenocarcinoma cells (AID 504364). Note: 0% is about no effect. In outline:
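SW480 cells seeded at 250 per well were exposed to compound or DMSO for 48 hr at 37 C, 5% CO2, then stained with Hoechst for 40 min. DNA content per nucleus was imaged (405 nm ex, 500-530 nm em).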

Assay [3] has as its target Peptidyl-prolyl cis-trans isomerase NIMA-interacting 1 (Homo sapiens) (UniProt Q13526). The assay is described as follows: qHTS Validation Assay to Find Inhibitors of Pin1 (AID 504536; active = well fitted inhibition curve with a large enough effect in the polarisation, with a control signal flat, not every such curve was filed as active; the % refers to the polarisation;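 note: 0% = full Pin1 enzyme wells and -100% = no-enzyme wells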). The essentials: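 Fluorescence polarization competition: compounds (titration) displace HiFluor-488-labeled Pin1-1b peptide from Pin1 (0.3 uM final) in pH 7.5 HEPES buffer with DTT, 10 min at room temperature; %Activity normalized to no-enzyme wells, curves fitted.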

Assay [4] has as its target Phosphoglycerate kinase, glycosomal (Trypanosoma brucei brucei) (UniProt P07378). In words: qHTS Validation Assay to Find Inhibitors of Phosphoglycerate Kinase (AID 504547).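 Note: control wells lack PGK and mark full inhibition.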 The essentials:
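PGK activity was coupled to GAPDH (100nM final), which generates the unstable substrate 1,3-bisphosphoglycerate in-well. Reactions ran 60 minutes at room temperature in 100mM TEA pH 7.6, 5mM MgCl2, 0.01% Tween-20, then Kinase-Glo Plus luminescence was read.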

Assay [5] deals with phosphoglycerate mutase (Leishmania major) (UniProt Q4Q090). In words: qHTS Validation Assay to Find Inhibitors of Phosphoglycerate Mutase (AID 504548). Note: series mostly up to about 58 µM; % is set by controls: 0 for no effect and ±100 for the full control effect. In outline:
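Luminescent end-point read-out via Kinase-GloPlus after a 10-minute development. Reaction: 1.25nM Leishmania major PGAM with substrate and compound, 45 minutes at room temperature in TEA buffer (pH 7.6) with MgCl2 and Tween-20.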

Assay [6] concerns the target Ubiquitin carboxyl-terminal hydrolase 1 (Homo sapiens) (UniProt O94782). In words: Inhibitors of USP1/UAF1: Pilot qHTS (AID 504865). Note: nearly all actives have a fitted effect of over 35% in size. Note: potency is the fitted concentration of half-maximal effect. The essentials: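 Enzyme-free wells gave the negative control, while test wells held 1nM USP1/UAF1 preincubated with compound for 15 min at room temperature. Ub-Rho at 150nM final started the reaction, and fluorescence at 480/540 nm was recorded kinetically.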

Assay [7] in a line: qHTS for Inhibitors of ATXN expression: Validation of Cytotoxic Assay (AID 588349). Note: potency is the fitted concentration of half-maximal effect. The essentials: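 HEK293 cells were dosed with titrated compounds for 72 hr at 37 degrees C. Viability was read by CellTiter Glo luminescence, with intracellular ATP as the marker of cell survival.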
Assay [8] is described as follows: qHTS for Inhibitors of ATXN expression: Validation (AID 588378). Note: nearly all actives have a fitted effect of over 75% in size. Note: potency is the fitted concentration of half-maximal effect. The essentials:
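After a 2 h attachment and 24 h compound incubation, HEK293-ATXN2-FFLuc wells are read for fluorescence at 405 nm excitation/525 nm emission as a viability measure, then for Bright-Glo luminescence reflecting ATXN2 expression.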

In assay [9] the target is Bile acid receptor (Homo sapiens) (UniProt Q96RI1). The assay is described as follows: qHTS assay for small molecule antagonists of farnesoid X receptor signaling (AID 588526; calls by dose curve; note: % is set by controls: 0 for no effect and ±100 for the full control effect). In outline: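 Antagonist mode: titrated compounds tested against chenodeoxycholic acid stimulation (normalized to 50 uM CDCA and DMSO) in GeneBLAzer HEK293T cells for 16 h. Beta-lactamase read by CCF4 fluorescence; IC50 from Hill fits.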

A short description of assay [10]: qHTS assay for small molecule antagonists of peroxisome proliferator-activated receptor delta signaling (AID 588535; active = well fitted inhibition curve with a large enough effect in the signal ratio, with a control signal flat, not every such curve was filed as active; the % refers to the signal ratio;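 for max response: cells co-treated with a PPAR-delta agonist as stimulator during compound exposure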). Particulars: HEK293T PPARd-UAS-bla, beta-lactamase FRET ratio, 18 h; 460 nm channel. The essentials: (§1)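 Cells were seeded at 4000 per well in assay medium containing 2% charcoal/dextran FBS and held 5 hrs at 37 C. Compounds were then added for 18 hrs. CCF4 substrate was applied for 2 hrs at room temperature before fluorescence reading.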

The target of assay [11] is Peroxisome proliferator-activated receptor delta (Homo sapiens) (UniProt Q03181). Described as above. The essentials: as §1
In assay [12] the target is Peroxisome proliferator-activated receptor gamma (Homo sapiens) (UniProt P37231). The assay is described as follows: qHTS assay for small molecule agonists of peroxisome proliferator-activated receptor gamma signaling (AID 588536; active = well fitted curve in the direction sought with a large enough effect in the signal ratio, with a control signal flat, not every such curve was filed as active; the % refers to the signal ratio;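 note: 0% = DMSO basal wells and 100% = rosiglitazone at 2 µM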). The essentials: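 Test agents, titrated, stimulated HEK293 UAS-bla cells overnight (16 h, 37 C). Substrate CCF4 was then added for two hours at room temperature before fluorescence reading.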

For assay [13] the target is unchanged. In words: qHTS assay for small molecule antagonists of peroxisome proliferator-activated receptor gamma signaling (AID 588537; active = well fitted inhibition curve with a large enough effect in the signal ratio, with a control signal flat, not every such curve was filed as active; the % refers to the signal ratio;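 note: reporter cells co-stimulated with 50 nM rosiglitazone agonist during compound treatment; % of control where 0% means no effect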). In outline: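 Step one: plate 3000 HEK293 UAS-bla cells per well in medium with 1% stripped serum and hold 6-6.5 h at 37 C. Step two: add compound and 50 nM agonist for 16 h. Step three: CCF4 loading, fluorescence read.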
Assay [14] has as its target DNA dC->dU-editing enzyme APOBEC-3G (Homo sapiens) (UniProt Q9HC16). In words: qHTS for inhibitors of Vif-A3G interactions: Validation (AID 588379). Note: 0% is about no effect. In outline: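 HeLa cells stably expressing Vif and A3G-eYFP, 700 cells/well, incubated overnight at 37 deg C, then exposed to compound overnight at 37 deg C. Inhibition of Vif-mediated degradation read as increased yellow fluorescence (Ex 488/Em 500-530) by laser-scanning cytometry.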

phosphoglycerate mutase (Leishmania major), sequence (Q4Q090 1-553): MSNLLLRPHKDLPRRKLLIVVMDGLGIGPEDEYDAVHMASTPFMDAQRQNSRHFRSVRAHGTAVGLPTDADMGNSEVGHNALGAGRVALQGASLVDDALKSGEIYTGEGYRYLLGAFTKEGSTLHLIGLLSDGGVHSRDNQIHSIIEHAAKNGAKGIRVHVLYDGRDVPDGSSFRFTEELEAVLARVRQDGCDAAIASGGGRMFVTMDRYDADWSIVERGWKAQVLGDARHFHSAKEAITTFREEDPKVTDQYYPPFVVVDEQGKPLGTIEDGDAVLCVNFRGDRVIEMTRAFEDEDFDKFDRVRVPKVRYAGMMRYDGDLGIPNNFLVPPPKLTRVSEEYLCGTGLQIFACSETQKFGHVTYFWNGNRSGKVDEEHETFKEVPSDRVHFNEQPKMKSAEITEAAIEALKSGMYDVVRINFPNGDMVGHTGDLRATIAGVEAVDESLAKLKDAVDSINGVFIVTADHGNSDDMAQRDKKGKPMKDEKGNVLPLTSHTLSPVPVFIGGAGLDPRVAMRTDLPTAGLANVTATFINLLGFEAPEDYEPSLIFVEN
Peptidyl-prolyl cis-trans isomerase NIMA-interacting 1 (Homo sapiens), sequence (Q13526 whole entry, looked up): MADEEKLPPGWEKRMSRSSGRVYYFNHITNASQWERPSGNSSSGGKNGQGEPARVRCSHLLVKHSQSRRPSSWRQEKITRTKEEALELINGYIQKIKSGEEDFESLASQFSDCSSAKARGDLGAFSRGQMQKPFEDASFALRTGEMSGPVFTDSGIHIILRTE
Galactokinase (Homo sapiens), sequence (P51570 whole entry, looked up): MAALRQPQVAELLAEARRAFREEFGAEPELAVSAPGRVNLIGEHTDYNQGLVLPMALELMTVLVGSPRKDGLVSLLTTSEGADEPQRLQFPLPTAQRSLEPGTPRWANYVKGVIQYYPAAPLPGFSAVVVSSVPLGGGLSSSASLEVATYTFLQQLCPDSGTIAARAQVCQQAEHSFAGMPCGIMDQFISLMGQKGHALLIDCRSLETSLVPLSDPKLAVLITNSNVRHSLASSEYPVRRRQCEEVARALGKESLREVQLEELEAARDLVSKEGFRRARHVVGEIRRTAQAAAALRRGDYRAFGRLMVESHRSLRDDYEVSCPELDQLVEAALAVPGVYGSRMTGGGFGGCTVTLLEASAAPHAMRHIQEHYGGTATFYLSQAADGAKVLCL
Phosphoglycerate kinase, glycosomal (Trypanosoma brucei brucei), sequence (P07378 whole entry, looked up): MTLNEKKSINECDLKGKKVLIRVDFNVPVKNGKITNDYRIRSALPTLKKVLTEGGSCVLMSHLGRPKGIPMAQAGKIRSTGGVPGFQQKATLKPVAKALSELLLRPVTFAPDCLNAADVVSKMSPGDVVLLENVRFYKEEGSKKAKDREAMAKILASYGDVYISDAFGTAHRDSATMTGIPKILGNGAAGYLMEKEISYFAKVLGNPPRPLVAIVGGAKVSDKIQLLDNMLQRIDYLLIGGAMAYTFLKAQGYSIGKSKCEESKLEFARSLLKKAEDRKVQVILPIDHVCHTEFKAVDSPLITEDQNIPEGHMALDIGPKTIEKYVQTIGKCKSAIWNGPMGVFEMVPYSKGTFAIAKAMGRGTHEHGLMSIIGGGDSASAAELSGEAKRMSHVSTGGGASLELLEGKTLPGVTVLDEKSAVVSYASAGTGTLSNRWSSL
Ubiquitin carboxyl-terminal hydrolase 1 (Homo sapiens), sequence (O94782 whole entry, looked up): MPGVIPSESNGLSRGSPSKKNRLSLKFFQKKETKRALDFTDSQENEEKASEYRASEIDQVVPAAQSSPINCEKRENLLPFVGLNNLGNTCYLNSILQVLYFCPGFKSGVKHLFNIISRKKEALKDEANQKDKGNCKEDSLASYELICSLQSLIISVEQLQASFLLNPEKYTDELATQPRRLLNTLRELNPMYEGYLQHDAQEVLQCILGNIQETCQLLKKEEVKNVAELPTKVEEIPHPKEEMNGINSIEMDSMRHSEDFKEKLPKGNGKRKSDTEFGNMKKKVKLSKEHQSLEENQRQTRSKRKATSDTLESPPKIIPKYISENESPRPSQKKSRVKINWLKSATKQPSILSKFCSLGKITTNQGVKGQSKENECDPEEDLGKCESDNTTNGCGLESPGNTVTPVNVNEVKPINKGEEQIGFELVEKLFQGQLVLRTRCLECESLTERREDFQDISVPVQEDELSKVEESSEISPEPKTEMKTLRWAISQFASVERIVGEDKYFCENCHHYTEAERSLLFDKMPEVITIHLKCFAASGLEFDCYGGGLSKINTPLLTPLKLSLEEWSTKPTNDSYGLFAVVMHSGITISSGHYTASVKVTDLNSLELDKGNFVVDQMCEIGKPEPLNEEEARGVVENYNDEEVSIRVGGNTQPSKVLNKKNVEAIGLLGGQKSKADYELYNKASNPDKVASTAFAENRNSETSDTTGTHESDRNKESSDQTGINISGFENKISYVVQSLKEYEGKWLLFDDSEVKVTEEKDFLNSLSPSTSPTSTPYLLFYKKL
Peroxisome proliferator-activated receptor gamma (Homo sapiens), sequence (P37231 whole entry, looked up): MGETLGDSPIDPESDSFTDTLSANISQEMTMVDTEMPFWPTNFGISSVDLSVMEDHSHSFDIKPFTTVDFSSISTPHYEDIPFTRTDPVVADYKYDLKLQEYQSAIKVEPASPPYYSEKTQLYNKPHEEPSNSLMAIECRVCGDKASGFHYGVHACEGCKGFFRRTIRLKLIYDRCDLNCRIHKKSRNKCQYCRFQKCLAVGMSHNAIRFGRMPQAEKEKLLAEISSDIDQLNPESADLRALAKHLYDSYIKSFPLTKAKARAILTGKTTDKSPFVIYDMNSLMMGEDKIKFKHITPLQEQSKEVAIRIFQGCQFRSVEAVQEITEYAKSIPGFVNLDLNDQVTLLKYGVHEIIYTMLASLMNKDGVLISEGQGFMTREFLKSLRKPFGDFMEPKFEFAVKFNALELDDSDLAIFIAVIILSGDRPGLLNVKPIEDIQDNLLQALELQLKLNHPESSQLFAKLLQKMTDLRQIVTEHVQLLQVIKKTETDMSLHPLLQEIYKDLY
DNA dC->dU-editing enzyme APOBEC-3G (Homo sapiens), sequence (Q9HC16 whole entry, looked up): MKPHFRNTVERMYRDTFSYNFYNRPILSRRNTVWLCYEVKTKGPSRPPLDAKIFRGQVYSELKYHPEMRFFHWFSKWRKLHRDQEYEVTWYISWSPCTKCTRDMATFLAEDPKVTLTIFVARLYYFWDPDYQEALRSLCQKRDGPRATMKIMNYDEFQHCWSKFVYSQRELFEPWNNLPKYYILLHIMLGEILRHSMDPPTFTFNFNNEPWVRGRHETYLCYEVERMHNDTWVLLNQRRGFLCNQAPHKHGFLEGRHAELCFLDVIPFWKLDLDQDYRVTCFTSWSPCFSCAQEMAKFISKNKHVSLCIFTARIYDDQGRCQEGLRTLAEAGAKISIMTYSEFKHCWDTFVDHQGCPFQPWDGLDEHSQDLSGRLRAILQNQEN
Bile acid receptor (Homo sapiens), sequence (Q96RI1 whole entry, looked up): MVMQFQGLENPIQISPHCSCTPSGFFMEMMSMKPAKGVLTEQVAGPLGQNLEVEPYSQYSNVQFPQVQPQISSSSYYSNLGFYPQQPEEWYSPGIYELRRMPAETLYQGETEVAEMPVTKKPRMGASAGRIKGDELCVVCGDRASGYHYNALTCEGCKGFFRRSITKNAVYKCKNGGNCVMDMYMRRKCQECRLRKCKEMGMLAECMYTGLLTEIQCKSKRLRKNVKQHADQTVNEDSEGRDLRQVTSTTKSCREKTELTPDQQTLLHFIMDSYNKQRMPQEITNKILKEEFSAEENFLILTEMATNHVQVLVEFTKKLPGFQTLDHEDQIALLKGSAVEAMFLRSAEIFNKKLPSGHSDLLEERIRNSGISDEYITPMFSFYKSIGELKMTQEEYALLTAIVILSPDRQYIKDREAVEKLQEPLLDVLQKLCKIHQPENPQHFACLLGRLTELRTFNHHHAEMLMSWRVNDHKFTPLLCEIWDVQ
Peroxisome proliferator-activated receptor delta (Homo sapiens), sequence (Q03181 whole entry, looked up): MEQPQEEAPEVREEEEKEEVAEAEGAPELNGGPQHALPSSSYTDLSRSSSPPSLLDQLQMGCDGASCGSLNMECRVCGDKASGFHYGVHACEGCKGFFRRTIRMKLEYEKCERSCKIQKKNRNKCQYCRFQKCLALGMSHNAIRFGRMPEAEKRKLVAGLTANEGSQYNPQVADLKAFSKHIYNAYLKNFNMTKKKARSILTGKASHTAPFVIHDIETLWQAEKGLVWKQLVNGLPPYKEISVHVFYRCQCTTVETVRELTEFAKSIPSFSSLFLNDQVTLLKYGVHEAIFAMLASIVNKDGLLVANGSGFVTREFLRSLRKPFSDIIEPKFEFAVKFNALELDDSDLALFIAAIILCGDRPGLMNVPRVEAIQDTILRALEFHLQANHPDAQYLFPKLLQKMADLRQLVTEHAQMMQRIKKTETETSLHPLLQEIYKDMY

Turning to `CN(C)CCOC(C)(c1ccccc1)c1ccccn1` (configuration not stated), the result in assay [1], in [2], in assay [3], in assay [4], in [5] and in [9] was inactive. Also, the outcome in assay [11], in assay [12] and in [13] was inactive. The Potency entry in assay [6], in assay [7] and in [8] was “inactive” throughout. Further, the max response in assay [10] is -48.6%.
Regarding `CCN(CC)CCNC(=O)c1cc(Cl)c(N)cc1OC`, the outcome in assay [1], in [2], in [3], in assay [4] and in assay [5] was inactive. The Potency result in assay [6], in assay [7] and in assay [8] was “inactive” each time.
With `CC(C)NC[C@H](O)c1ccc(O)c(O)c1`, the call in assay [1], in [2], in assay [3], in [4], in [5] and in [14] was inactive. Moreover, the Potency result in assay [6] and in [7] was “inactive” in each case.
With `CN1CCN(C2Cc3ccccc3Sc3ccc(Cl)cc32)CC1` (configuration not stated), the compound was classed as inactive in [1], in [2], in [3], in assay [4] and in [5]. In addition, the Potency in [7] is 17.8 µM (active); in assay [8], 12.6 µM (active).
For `C#CCN(C)Cc1ccccc1`, the result in assay [1], in assay [2], in assay [3], in [4] and in assay [5] was inactive. Besides, the Potency result in assay [6], in assay [7] and in assay [8] was “inactive” in each case.
In the case of `O=C1N=C(O)CN1/N=C/c1ccc(-c2ccc([N+](=O)[O-])cc2)o1`, the compound was called inactive in [1], in assay [2], in assay [3], in assay [4] and in [5]. Further, the Potency result in assay [6], in assay [7] and in assay [8] was “inactive” each time.
For `CNCCC(Oc1ccc(C(F)(F)F)cc1)c1ccccc1` (configuration not stated), the call in [1], in assay [2], in [3], in [4] and in [5] was inactive. For the same compound, the Potency entry in assay [6] is “inactive”.
Consider `OCc1cc(C(O)CNCCCCCCOCCCCc2ccccc2)ccc1O` (configuration not stated), for which the compound was classed as inactive in [1], in [2], in [3], in assay [4] and in assay [5]. In [6], the Potency result was “inactive”.
With `Cc1cc(N)c2ccccc2[n+]1CCCCCCCCCC[n+]1c(C)cc(N)c2ccccc21`, the compound was called inactive in assay [1], in assay [2], in [3], in [4], in [5] and in assay [14]. For the same compound, the Potency entry in assay [6] is “inactive”.
Regarding `COc1ccc(Cl)cc1C(=O)NCCc1ccc(S(=O)(=O)NC(=O)NC2CCCCC2)cc1`, the compound was called inactive in assay [1], in assay [2], in [3], in assay [4], in assay [5] and in assay [14]. Moreover, the result in [9] and in [12] was inactive. The Potency entry in assay [6], in assay [7] and in assay [8] was “inactive” in each case.
Take `CCN(CC)CCCC(C)Nc1c2ccc(Cl)cc2nc2ccc(OC)cc12` (configuration not stated): the compound was called inactive in assay [1], in assay [2] and in [4]. In assay [6], the Potency is 56.2 µM (active) and 79.4 µM (active).
With `CCCn1cnc2c1c(=O)n(CCCCC(C)=O)c(=O)n2C`, the outcome in [1], in assay [2], in assay [3], in assay [4] and in [5] was inactive. The Potency entry in assay [6], in [7] and in assay [8] was “inactive” throughout.
For the compound `CC(C)(C)c1onc(OCP(=O)(O)O)c1CC(N)C(=O)O` (configuration not stated), the compound was called inactive in assay [1], in [2], in [3], in assay [4] and in assay [5]. Moreover, the Potency result in assay [6], in [7] and in assay [8] was “inactive” in each case.
